Measurements reported in PubChem BioAssay AID504840 (Johns Hopkins Ion Channel Center, 2011).
Screen size: about 1,500 compounds; about 890 (59%) were called active.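 How the source made its calls: active means inhibition of the choline-evoked signal at any tested dose together with a fitted dose-response curve; inactive means no inhibition at any dose or no curve.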 The set was probably picked from earlier hits. Only a sample is shown. Results with a measured potency or affinity are listed apart.

molecular target: High affinity choline transporter 1 (Homo sapiens) (UniProt Q9GZV3); assay: CHT inhibitors, dose response, cell-based, 5-point CRC, membrane potential dye (AID 504840); conditions: HEK293-CHT, choline-induced depolarization, CHT with LV-to-AA double alanine mutation; series mostly up to 37 µM; inhibition: at the top concentration;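 further: 0% = buffer-only response and 100% = EC90 choline response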
Sequence (Q9GZV3 whole entry, looked up): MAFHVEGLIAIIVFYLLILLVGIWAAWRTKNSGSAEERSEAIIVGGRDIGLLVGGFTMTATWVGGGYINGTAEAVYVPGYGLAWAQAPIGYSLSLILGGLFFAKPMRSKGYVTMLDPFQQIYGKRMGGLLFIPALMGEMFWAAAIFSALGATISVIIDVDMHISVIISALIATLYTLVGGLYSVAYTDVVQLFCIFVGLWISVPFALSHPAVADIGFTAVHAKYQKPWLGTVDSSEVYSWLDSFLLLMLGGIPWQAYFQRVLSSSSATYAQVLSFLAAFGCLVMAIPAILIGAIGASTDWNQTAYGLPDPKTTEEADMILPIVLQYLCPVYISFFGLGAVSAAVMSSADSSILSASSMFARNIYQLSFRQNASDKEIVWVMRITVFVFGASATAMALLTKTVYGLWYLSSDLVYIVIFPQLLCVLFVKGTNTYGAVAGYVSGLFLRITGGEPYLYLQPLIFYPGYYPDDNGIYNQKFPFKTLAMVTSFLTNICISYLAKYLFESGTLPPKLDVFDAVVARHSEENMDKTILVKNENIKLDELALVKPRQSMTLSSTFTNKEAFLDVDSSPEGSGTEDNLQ

Compound	inhibition
CC(C)(C)Nc1nc(Cl)nc(N(C#N)CN2C(=O)c3ccccc3S2(=O)=O)n1	54.5% (inactive)
Cc1ccc(SC(CC(=O)c2ccc(C(C)(C)C)cc2)C(=O)O)cc1 (stereo unspecified)	48.9% (inactive)
O=C(NN1C(=O)/C(=C/c2cccc(O)c2)SC1=S)c1ccccc1O	10.2% (inactive)
COc1ccc(N(CCCN2C(=O)c3cccc4cccc(c34)C2=O)C(=O)c2ccncc2)cc1	27.8% (inactive)
O=C(O)c1ccc(/C=C2\SC(=S)N(NC(=O)c3ccc(Br)cc3)C2=O)cc1	47.5% (inactive)
CC1CC(C)(C)N(C(=O)CN2C(=O)c3ccccc3C2=O)c2ccccc21 (stereo unspecified)	35.4% (inactive)
COc1ccc(OCC(=O)N/N=C/C=C/c2ccccc2)cc1	-4.13% (inactive)
Oc1c(Br)cc(/C=N/NC(=S)NCc2ccco2)cc1Br	25.4% (inactive)
CCCOc1ccc(C(=O)NNC(=S)NC(=O)c2ccccc2)cc1	23.4% (inactive)
COc1ccc(C(=O)NNC(=S)NC(=O)c2ccccc2)cc1	29.4% (inactive)
CC(C)(C)N/N=C/c1cc(Cl)cc([N+](=O)[O-])c1O	54.1% (inactive)
CCOC(=O)c1ccc2c(c1)[nH]c(=S)n2CC	36% (inactive)
CCCCn1c(=O)n(Cc2cccc(F)c2)c(=O)c2c1ncn2Cc1ccco1	68.1% (inactive)
N#Cc1nc(Cc2cccc3ccccc23)oc1N1CCOCC1	30.9% (inactive)
O=C(Cn1ncc2c3ccccc3n(Cc3ccccc3)c2c1=O)NCCCN1CCOCC1	51.5% (inactive)
Oc1cccc(-n2nnnc2SCc2ccccc2F)c1	32.2% (inactive)

Compound	inhibition
Cc1ccccc1-n1nnnc1Sc1nnnn1-c1ccccc1	29.9% (inactive)
C=Cn1cc[n+](CC(=O)c2ccc(Cl)c(Cl)c2)c1	47.2% (inactive)
C=Cn1cc[n+](CC(=O)c2ccc(Cl)cc2)c1	48.6% (inactive)
COc1ccc(Cl)cc1NC(=O)C[n+]1cccc(C)c1	61.8% (inactive)
O=[N+]([O-])c1cc([N+](=O)[O-])c2c(=Nc3ccccc3)n(-c3ccccc3)n(O)c2c1	11.3% (inactive)
CC1CCC(NC(=O)c2ccc(CS(=O)(=O)Cc3ccccc3F)o2)CC1 (stereo unspecified)	68.8% (inactive)
Cc1ccc(C(=O)CCC(=O)NC2CCCC(C)C2C)cc1 (stereo unspecified)	31.5% (inactive)
CCCNC(=O)c1ccc(COc2ccc(C)cc2)o1	34.9% (inactive)
CCC(Oc1ccc(C)cc1)C(=O)Nc1ccc(S(=O)(=O)Nc2nccs2)cc1 (stereo unspecified)	68.2% (inactive)
Cc1ccccc1OC(C)C(=O)Nc1ccc(S(=O)(=O)Nc2nccs2)cc1 (stereo unspecified)	43.2% (inactive)
CC(NCc1ccc(F)cc1)C(=O)Nc1cc(S(=O)(=O)N2CCCCC2)ccc1Cl (stereo unspecified)	18.6% (inactive)
O=C(Nc1ccccc1OC(F)F)c1cccc(S(=O)(=O)N2CCCC2)c1	15.9% (inactive)
Cc1cc(C)n2nc(SCc3cccc(S(=O)(=O)N(C)C)c3)nc2n1	36.9% (inactive)
CSc1ccc(C(=O)C2CCCN(C(=O)c3nonc3C)C2)cc1 (stereo unspecified)	30.4% (inactive)
CCOC(=O)C1CCCN(C(=O)Cc2c(F)cccc2Cl)C1 (stereo unspecified)	9.71% (inactive)
